For 21 compounds, Potency and outcome results are on record in PubChem BioAssay (NCATS).

Molecules are shown by their SMILES. Inconclusive results are not listed. Calls of active or inactive are those of the source. Unless noted, the call rests on the fitted dose curve; in most records, active means well fitted curve in the direction sought with a large enough effect; inconclusive means small, poorly fitted or top-dose-only effect, or another doubt; inactive means no such curve, though single readings can be large; an effect the other way counts as inactive or inconclusive.

The nature of experiment [1]: Cytometric Cell-Based qHTS for Inhibitors of the mTORC1 Signaling Pathway in MEF (Tsc2-/-, p53-/-) Cells (AID 2660). Further: potency means the concentration at half of the fitted maximal effect. A digest of the protocol:
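Cells are plated, treated with compound for 24 hrs at 37 degree Celsius, then fixed, blocked and immunostained for phospho-rpS6 Ser235/236. Propidium iodide counterstain follows. Per-well % positive cells is derived from the PI-normalized phospho-S6 signal.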
Background: In qHTS, concentration-response curves come from the screen itself.

A short description of experiment [2]: High Content Imaging Cell-Based qHTS for Inhibitors of the mTORC1 Signaling Pathway in MEF (Tsc2-/-, p53-/-) Cells (AID 2666).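 Further: percent of cells scored positive for phospho-rpS6 Ser235/236 immunostaining by imaging.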 Further: potency means the concentration at half of the fitted maximal effect. In outline:
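Tsc2-/-, p53-/- MEFs (empty-vector stable) grown in DMEM + 10% FBS were exposed to compounds for 24 hrs at 37 degree Celsius, fixed, and stained with Alexa-488 anti-phospho-rpS6 Ser235/236 plus Hoechst. Imaging gave the percentage of positive cells per well.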

Experiment [3] is described as follows: High Content Imaging Cell-Based qHTS for Inhibitors of the mTORC1 Signaling Pathway in MEF Cells (AID 2667). Further: potency means the concentration at half of the fitted maximal effect. A digest of the protocol: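 Tsc2-/-, p53-/- MEFs stably re-expressing WT Tsc2, grown in DMEM + 10% FBS, were treated with compounds for 24 hrs at 37 degree Celsius, fixed, and stained with Alexa-488 phospho-rpS6 Ser235/236 antibody plus Hoechst; results given as % positive cells.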

Experiment [4] in a line: Cytometry Cell-Based qHTS for Inhibitors of the mTORC1 Signaling Pathway in MEF cells (AID 2668). Further: potency means the concentration at half of the fitted maximal effect. In outline:
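Tsc2-/-, p53-/- MEFs re-expressing WT Tsc2; cpd 24 hrs, 37 degree Celsius; PFA fix, Alexa-488 p-rpS6 (Ser235/236) Ab 2 hrs RT, PI counterstain; Acumen 488nm scan; p-S6/PI ratio → % positive cells; PI count = viability.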

The nature of experiment [5]: Validation screen for small molecules that induce DNA re-replication in MCF 10A normal breast cells (AID 463097). Further: nearly all actives have a fitted effect of over 60% in size. Further: potency means the concentration at half of the fitted maximal effect. A digest of the protocol:
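Image-based qHTS: normal breast cells are incubated with compound for 48 hr, stained with Hoechst, and scanned for total nuclear fluorescence. Compounds raising the fraction of nuclei with elevated DNA content count as re-replication inducers.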

Experiment [6] has as its target Ubiquitin carboxyl-terminal hydrolase 2 (Homo sapiens) (UniProt O75604). Description: qHTS Validation Assay for Inhibitors of Ubiquitin-specific Protease USP2a Using CHOP2 as the Reporter (AID 463106). A digest of the protocol:
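Readout was coupled fluorescence (Ex 485/Em 531 nm), read 60 min after adding 25 nM final Ub-CHOP2 and 25 nM reporter substrate. Beforehand, 10 nM final USP2 core had 30 min at RT with compound in pH 8.0 buffer. Curves were fitted after normalization to NEM and flagged for artifacts using time-zero reads.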

For experiment [7], the target named is DNA polymerase III PolC-type (Bacillus subtilis (strain 168)) (UniProt P13267). Description: qHTS Validation Assay for the Inhibitors of DNA Replication in Gram-Positive Bacteria (AID 485295). Further: potency means the concentration at half of the fitted maximal effect. A digest of the protocol:
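First, compound is mixed with the reconstituted replication complex and held at room temperature. Next, circular single-stranded M13Gori with nucleotides starts synthesis. Finally, PicoGreen in EDTA halts the reaction and stains double-stranded product for fluorescence reading.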

Experiment [8] has as its target Tumor susceptibility gene 101 protein (Homo sapiens) (UniProt Q99816). Description: qHTS Validation Assay for Iinhibitors of HIV-1 Budding by Blocking the Interaction of PTAP/TSG101 (AID 485342; calls by dose curve). In outline:
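Binding of a FITC-tagged PTAP-motif peptide (50 nM) to the Tsg101 binding domain (10 uM) is monitored by fluorescence polarization. Compounds are pin-delivered before peptide addition, and incubation runs 20 min at room temperature.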

The target in experiment [9] is Beta-2 adrenergic receptor (Homo sapiens) (UniProt P07550). The experiment can be described thus: qHTS validation assay of beta-arrestin-biased ligands of beta2-adrenergic receptor (AID 485366). A digest of the protocol: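 Compound series up to 46 microM applied to beta2-AR/beta-arrestin Tango cells, 18 hr, 37 degrees C, 5% CO2. Read-out: tTA-driven luciferase luminescence, converted to %Activity; concentration-response curves assigned curve classes.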

The target of experiment [10] is ATP-dependent 6-phosphofructokinase (Trypanosoma brucei brucei) (UniProt O15648). The experiment can be described thus: qHTS Validation Assay to Find Inhibitors of T. brucei phosphofructokinase (AID 485368). Further: potency means the concentration at half of the fitted maximal effect. A digest of the protocol:
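qHTS format, up to 57 uM. PFK 1.25 nM; F6P 0.5 mM; ATP 0.1 mM; 5 mM MgCl2, 0.01% Tween20, 0.1% BSA; 0.1 M TEA pH 8.0; 45 min RT; ADP-Glo readout; no-enzyme control = full inhibition.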

Chain of Ubiquitin carboxyl-terminal hydrolase 2 (Homo sapiens) (O75604 whole entry, looked up): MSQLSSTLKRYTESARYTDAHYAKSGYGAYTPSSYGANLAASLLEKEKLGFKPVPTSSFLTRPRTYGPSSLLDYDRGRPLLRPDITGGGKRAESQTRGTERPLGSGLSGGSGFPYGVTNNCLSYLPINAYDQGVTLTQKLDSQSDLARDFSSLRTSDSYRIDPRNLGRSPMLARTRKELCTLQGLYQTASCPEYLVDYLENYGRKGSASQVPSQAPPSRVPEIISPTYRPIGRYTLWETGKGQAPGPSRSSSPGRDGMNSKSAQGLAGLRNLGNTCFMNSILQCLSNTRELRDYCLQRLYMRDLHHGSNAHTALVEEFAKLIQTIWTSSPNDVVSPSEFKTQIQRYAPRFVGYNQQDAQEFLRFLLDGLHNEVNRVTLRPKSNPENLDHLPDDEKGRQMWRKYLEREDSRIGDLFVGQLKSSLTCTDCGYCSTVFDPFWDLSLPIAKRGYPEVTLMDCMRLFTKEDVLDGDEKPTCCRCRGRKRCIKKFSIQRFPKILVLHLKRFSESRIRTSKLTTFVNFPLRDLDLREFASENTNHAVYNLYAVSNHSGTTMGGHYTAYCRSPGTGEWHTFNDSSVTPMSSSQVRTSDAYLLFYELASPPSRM
Chain of ATP-dependent 6-phosphofructokinase (Trypanosoma brucei brucei) (O15648 whole entry, looked up): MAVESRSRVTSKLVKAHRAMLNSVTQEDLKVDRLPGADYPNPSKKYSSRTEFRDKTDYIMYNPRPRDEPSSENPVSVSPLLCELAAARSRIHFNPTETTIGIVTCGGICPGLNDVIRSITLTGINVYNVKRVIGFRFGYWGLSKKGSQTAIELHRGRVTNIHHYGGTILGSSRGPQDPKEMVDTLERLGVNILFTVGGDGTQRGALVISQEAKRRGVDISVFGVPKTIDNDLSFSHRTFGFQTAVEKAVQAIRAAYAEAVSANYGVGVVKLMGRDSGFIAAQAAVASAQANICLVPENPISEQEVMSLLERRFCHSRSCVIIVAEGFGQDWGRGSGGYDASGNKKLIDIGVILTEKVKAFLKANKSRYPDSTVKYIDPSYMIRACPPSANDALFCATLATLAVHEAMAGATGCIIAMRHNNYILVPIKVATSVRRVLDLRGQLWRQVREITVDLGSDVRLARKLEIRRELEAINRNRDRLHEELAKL
Chain of Beta-2 adrenergic receptor (Homo sapiens) (P07550 whole entry, looked up): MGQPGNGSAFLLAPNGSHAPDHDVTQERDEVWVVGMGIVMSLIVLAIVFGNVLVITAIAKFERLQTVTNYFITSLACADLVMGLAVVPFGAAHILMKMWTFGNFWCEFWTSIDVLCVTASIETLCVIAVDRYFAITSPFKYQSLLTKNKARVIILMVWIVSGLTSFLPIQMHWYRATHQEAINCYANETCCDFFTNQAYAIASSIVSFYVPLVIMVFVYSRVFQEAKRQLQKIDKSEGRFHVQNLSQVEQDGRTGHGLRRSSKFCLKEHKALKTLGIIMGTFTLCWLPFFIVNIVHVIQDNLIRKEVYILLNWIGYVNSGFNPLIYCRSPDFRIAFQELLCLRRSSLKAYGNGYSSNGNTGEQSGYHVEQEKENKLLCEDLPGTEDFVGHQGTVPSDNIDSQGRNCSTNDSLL
Chain of Tumor susceptibility gene 101 protein (Homo sapiens) (Q99816 whole entry, looked up, the tested form may be a part): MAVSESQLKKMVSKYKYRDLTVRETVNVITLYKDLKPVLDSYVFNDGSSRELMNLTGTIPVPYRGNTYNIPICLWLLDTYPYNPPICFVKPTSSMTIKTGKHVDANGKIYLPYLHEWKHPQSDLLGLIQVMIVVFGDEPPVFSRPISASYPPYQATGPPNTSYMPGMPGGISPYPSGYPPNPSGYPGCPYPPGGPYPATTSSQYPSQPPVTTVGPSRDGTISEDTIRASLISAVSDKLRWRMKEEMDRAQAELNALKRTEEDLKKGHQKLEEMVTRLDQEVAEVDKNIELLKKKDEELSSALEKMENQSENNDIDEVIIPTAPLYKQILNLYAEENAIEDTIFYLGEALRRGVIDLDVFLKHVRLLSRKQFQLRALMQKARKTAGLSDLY
Chain of DNA polymerase III PolC-type (Bacillus subtilis (strain 168)) (P13267 whole entry, looked up): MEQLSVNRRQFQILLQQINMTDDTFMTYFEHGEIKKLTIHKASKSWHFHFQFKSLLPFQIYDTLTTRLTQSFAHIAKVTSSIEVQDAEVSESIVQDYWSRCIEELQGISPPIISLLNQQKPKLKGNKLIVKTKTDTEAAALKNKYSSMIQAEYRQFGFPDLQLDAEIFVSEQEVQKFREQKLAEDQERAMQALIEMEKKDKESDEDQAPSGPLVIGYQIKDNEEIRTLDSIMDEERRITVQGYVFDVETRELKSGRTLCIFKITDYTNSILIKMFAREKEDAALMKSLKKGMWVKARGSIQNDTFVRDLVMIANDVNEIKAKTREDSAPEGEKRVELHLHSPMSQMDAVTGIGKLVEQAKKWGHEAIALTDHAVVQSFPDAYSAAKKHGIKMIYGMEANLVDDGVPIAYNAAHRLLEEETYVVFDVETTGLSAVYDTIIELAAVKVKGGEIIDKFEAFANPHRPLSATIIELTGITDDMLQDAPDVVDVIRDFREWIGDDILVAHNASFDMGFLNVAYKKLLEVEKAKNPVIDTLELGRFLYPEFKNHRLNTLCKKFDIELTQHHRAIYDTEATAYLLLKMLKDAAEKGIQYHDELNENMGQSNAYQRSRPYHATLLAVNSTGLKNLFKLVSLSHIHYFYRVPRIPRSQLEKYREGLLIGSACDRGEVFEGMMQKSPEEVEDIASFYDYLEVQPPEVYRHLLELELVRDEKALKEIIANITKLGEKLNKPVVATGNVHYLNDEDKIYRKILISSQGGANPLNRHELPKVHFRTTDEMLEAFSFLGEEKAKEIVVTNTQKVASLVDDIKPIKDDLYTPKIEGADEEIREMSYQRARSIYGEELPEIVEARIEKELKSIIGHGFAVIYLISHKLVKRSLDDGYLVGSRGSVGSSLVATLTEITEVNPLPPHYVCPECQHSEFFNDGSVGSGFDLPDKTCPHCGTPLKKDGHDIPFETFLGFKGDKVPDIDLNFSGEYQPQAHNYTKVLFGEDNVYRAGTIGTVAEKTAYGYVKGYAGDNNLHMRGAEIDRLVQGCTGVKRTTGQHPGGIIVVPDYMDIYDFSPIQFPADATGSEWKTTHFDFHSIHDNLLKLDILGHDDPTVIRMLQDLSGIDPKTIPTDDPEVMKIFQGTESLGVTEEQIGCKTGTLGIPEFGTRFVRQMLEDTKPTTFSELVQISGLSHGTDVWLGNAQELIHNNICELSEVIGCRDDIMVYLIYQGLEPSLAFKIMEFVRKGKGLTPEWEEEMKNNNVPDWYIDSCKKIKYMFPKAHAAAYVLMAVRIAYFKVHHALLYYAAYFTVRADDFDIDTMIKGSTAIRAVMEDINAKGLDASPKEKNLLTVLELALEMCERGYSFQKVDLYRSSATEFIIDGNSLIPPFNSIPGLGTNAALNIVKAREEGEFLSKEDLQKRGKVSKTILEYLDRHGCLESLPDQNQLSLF

Turning to `C[C@@H](N)C1CCC(C(=O)Nc2ccncc2)CC1` (stereo not given in full), the Potency entry in [1], in [2], in [3], in experiment [4], in experiment [5] and in experiment [7] was “inactive” in each case. Moreover, the outcome in experiment [6], in [8] and in experiment [9] was inactive.

On to `O=C1NC(=O)C(c2ccccc2[N+](=O)[O-])=C1Nc1ccc(O)c(Cl)c1`, for which the Potency entry in experiment [1], in [2], in experiment [3], in experiment [4] and in experiment [7] was “inactive” in each case. The compound was classed as inactive in experiment [6], in experiment [8] and in experiment [9].

Consider `NC(=NCc1ccccc1)NC(=O)c1nc(Cl)c(N)nc1N`, for which the Potency entry in experiment [1], in experiment [2], in [3], in experiment [4], in experiment [7] and in [10] was “inactive” in each case. The call in experiment [6], in experiment [8] and in experiment [9] was inactive.

Turning to `Nc1nc(N)c(N=O)c(OCC2CCCCC2)n1`, the Potency in experiment [1] and in experiment [2] was 14.7 µM (active) each time. Further, the compound was called inactive in experiment [6], in experiment [8] and in [9]. Besides, the Potency entry in experiment [7] and in [10] was “inactive” throughout.

Take `O=C(O)c1cccnc1Nc1cccc(C(F)(F)F)c1`: the Potency entry in experiment [1], in experiment [2], in [3], in experiment [4] and in experiment [7] was “inactive” each time. In addition, the compound was called inactive in [6], in [8] and in experiment [9].

On to `O=c1cc(N2CCOCC2)oc2c(-c3ccccc3)cccc12`, for which the Potency in experiment [1] was 3.69 µM (active); in [2], 9.27 µM (active); in experiment [3] it was 0.414 µM (active); in experiment [4], 4.65 µM (active). Also, the compound was classed as inactive in [6], in experiment [8] and in [9]. Also, in experiment [7], the Potency result is “inactive”.

Consider `Nc1ccn([C@@H]2O[C@H](CO)[C@@H](O)C2O)c(=O)n1` (stereo not given in full), for which the Potency entry in experiment [2] and in [7] was “inactive” each time. Further, the call in experiment [6], in [8] and in [9] was inactive.

On to `O=c1c(O)c(-c2cc(O)c(O)c(O)c2)oc2cc(O)cc(O)c12`, for which the Potency entry in experiment [1], in experiment [2] and in [5] was “inactive” throughout. Further, the Potency in experiment [7] is 15 µM (active); in [10] it was 3.01 µM (active). In addition, the compound was called inactive in [8] and in [9].

Consider `O=C(c1ccccc1)c1ccc2n1CCC2C(=O)O` (stereo not given), for which the Potency result in [1], in [2], in experiment [3], in [4], in experiment [5] and in experiment [7] was “inactive” in each case. Moreover, the Potency result in experiment [10] was “inactive”. Also, the compound was called inactive in [6], in [8] and in [9].

Turning to `CCN(CC)C(=S)SSC(=S)N(CC)CC`, the Potency in [2] was 1.85 µM (active). Moreover, the Potency entry in experiment [3] and in [7] was “inactive” in each case. Also, the result in experiment [6], in experiment [8] and in experiment [9] was inactive.

As for `O=C(NCC1CCCCN1)c1cc(OCC(F)(F)F)ccc1OCC(F)(F)F` (stereo not given), the Potency entry in [5] is “inactive”.

In the case of `Cc1cc(O)c2c(c1)C(=O)c1cc(O)cc(O)c1C2=O`, the Potency entry in experiment [1], in experiment [2], in experiment [3] and in experiment [4] was “inactive” throughout. The result in experiment [6], in [8] and in experiment [9] was inactive.

With `Cc1c(OCC(F)(F)F)ccnc1CS(=O)c1nc2ccccc2[nH]1` (stereo not given), the Potency entry in experiment [1], in experiment [2], in experiment [3], in [4], in experiment [5] and in experiment [7] was “inactive” each time. The compound was classed as inactive in experiment [6], in experiment [8] and in experiment [9].

Consider `NCCCCNCCCN`, for which the Potency result in experiment [3], in [4], in experiment [5], in experiment [7] and in [10] was “inactive” throughout. Besides, the call in experiment [6], in experiment [8] and in experiment [9] was inactive.

Take `CC1(C)NC(=O)N(c2ccc([N+](=O)[O-])c(C(F)(F)F)c2)C1=O`: the Potency result in experiment [1], in [2], in experiment [3], in [4], in [5] and in experiment [7] was “inactive” in each case. Moreover, the Potency entry in [10] is “inactive”. The compound was classed as inactive in experiment [6], in [8] and in experiment [9].

As to `CC(C)c1ccc2c(c1)c(SC(C)(C)C)c(CC(C)(C)C(=O)O)n2Cc1ccc(Cl)cc1`, the Potency entry in experiment [1], in [2], in experiment [3] and in [10] was “inactive” in each case. In addition, the Potency in experiment [5] was 10 µM (active); in experiment [7], 21.2 µM (active). The compound was called inactive in experiment [8] and in [9].

With `CNC[C@H](O)c1ccc(O)c(O)c1`, the Potency entry in experiment [1], in experiment [2], in [5] and in [7] was “inactive” throughout. In experiment [3], the Potency was 26.1 µM (active). Besides, the compound was classed as inactive in experiment [6] and in experiment [8].

With `CC(=O)N1CCN(c2ccc(OC[C@H]3CO[C@](Cn4ccnc4)(c4ccc(Cl)cc4Cl)O3)cc2)CC1`, the Potency entry in experiment [1], in experiment [2], in [3], in [4], in experiment [7] and in [10] was “inactive” throughout. The call in [6], in [8] and in experiment [9] was inactive.

Regarding `COc1cc2nc(N3CCN(C(=O)C4CCCO4)CC3)nc(N)c2cc1OC` (stereo not given), the Potency entry in experiment [1], in experiment [2], in experiment [3], in experiment [4], in [5] and in [7] was “inactive” in each case. Also, in [10], the Potency result is “inactive”. Also, the compound was called inactive in experiment [6], in [8] and in experiment [9].

Consider `Cc1nc2n(c(=O)c1CCN1CCC(c3noc4cc(F)ccc34)CC1)CCCC2`, for which the Potency entry in experiment [5] was “inactive”.

With `Cc1cccc(C#Cc2ccccc2)n1`, the Potency result in experiment [1], in [2], in experiment [3], in experiment [4], in [5] and in [7] was “inactive” throughout. The compound was called inactive in experiment [6] and in [8].
